Measured values from PubChem BioAssay (NCATS).
Inconclusive results are not listed. A call without a number means that no potency is given here. Calls of active or inactive are those of the source. The call rests on the fitted dose curve; in most records, active means well fitted cell-killing curve with a large enough effect; inconclusive means small, poorly fitted or top-dose-only effect; inactive means flat fitted curve, though single readings scatter. Peptide text beside a SMILES is read from it. * marks the point of attachment. Octanoyl = CCCCCCCC(=O)*

Experiment: OV-SAHO Cancer Cell Toxicity qHTS against the NCATS CANVASS Library (AID 1347348); further: nearly all actives have a fitted effect of over 55% in size
Conditions: OV-SAHO viability, CellTiter-Glo luminescence, 72 h; series mostly up to 38.3 µM
Text: Natural products and their derivatives continue to be wellsprings of nascent therapeutic potential. However, many laboratories have limited resources for biological evaluation, leaving their previously isolated or synthesized compounds largely or completely untested. To address this issue, the Canvass library of natural products was assembled (https://tripod.nih.gov/canvass), in collaboration with academic and industry researchers, for quantitative high-throughput screening (qHTS) across a diverse set of cell-based and biochemical assays. The pure (>85% purity by liquid chromatography/mass spectrometry [LC/MS]) Canvass library of 346 natural products were submitted by 45 academic laboratories and companies around the world. We collected pure natural products to circumvent deconvolution and structure elucidation due to time and resource limitations. The library was formatted into 1536-well plates and evaluated in 50 qHTS (in an 11-pnt concentration series) bioassays with broad scope of disease-relevant mechanisms. The resulting data set from 50 different assays was then systematically analyzed to identify overall trends and specific natural products with interesting biological activities. Reported herein are the results of each individual qHTS and their corresponding assay protocol. National Center for Advancing Translational Sciences (NCATS), Rockville, MD National Institute of Health (NIH), Bethesda, Maryland
Cancer Cell Toxicity protocol for cell lines COV-362, OV-KATE, OV-SAHO, UWB1.289, UWB1.289-WTBRCA1, HEK-293, HPAF-II, Panc-1005, SW1088, or U-118MG. 1. In a 1536 well, white solid bottom tissue culture plates (Corning 7494), corresponding cells (COV-362, OV-KATE, OV-SAHO, UWB1.289, UWB1.289-WTBRCA1, HEK-293, HPAF-II, Panc-1005, SW1088, or U-118MG) were dispensed in each well at a final concentration of 1000 cells / well (6uL volume) using the Multidrop Combi (Thermo Fisher Scientific) dispenser. 2. The plates were incubated for 4 hours at 37 degrees C/5% CO2/95% Rh. 3. Compounds were pin transferred (~23nL volume) via Wako Pin-tool (Wako Automation, Richmond VA) equipped with a 1536 pin head. The assay plates were treated with compounds in an 11-pnt concentration series with a final concentration range of […] to 85uM. 4. Bortezomib was used as a single dose control (0.5mM column 4, rows 1 - 32) at a final concentration of 1.9uM and as a 16pnt titration (1mM; 1:2 dilution; 16-points; n = 2; column 3, rows 1 - 32) with final concentration range of 0.1nM - 3.8uM. 5. The assay plates were incubated for 72 hours at 37 degrees C/5% CO2/95% Rh. 6. 3uL CellTiter-Glo detection reagent was then added to the plates (columns 2 - 48, rows 1 - 32) and incubated at room temperature for additional 15min. 7. Luminescence signal was acquired via the ViewLux plate reader (PerkinElmer) using a clear filter, 2 second exposure and 2x binning settings.
Potency means the concentration at half of the fitted maximal effect.

SMILES	Potency	activity change, negative = cytotoxicity
C=CC(=C)CC[C@]1(C)[C@H]2C[C@H](OC(=O)C(C)CC)C=C3[C@H](OC(C)=O)O[C@H](OC(C)=O)[C@@]32[C@H](OC)C[C@@H]1C (stereo not given in full)	2.73 µM (active)	
O=C(OC1Cc2c(O)cc(O)cc2OC1c1cc(O)c(O)c(O)c1)c1cc(O)c(O)c(O)c1 (stereo not given)	inactive	
CCC1=C2CCCN3C(=O)O[C@H]([C@H]1OC(C)=O)[C@H]23	inactive	
O=C1CC(c2cc(O)cc(O)c2)Oc2cc(O)ccc21 (stereo not given)	inactive	
C=C(C)CC[C@H](Cc1c(O)cc(O)c2c1O[C@H](c1ccc(O)cc1O)CC2=O)C(=C)C	inactive	
CCC[C@@H](C)/C=C(\C)[C@H](O)[C@H](C)/C=C/CC[C@@H](O)[C@H](C)[C@H](O)[C@H](C)[C@H](O)[C@H](C)[C@H]1O[C@H]([C@H](C)C(=O)O)CC[C@@H]1C	3.34 µM (active)	
Oc1ccc([C@H]2Oc3ccc(/C=C/c4cc(O)cc(O)c4)cc3C2c2cc(O)cc(O)c2)cc1 (stereo not given in full)	inactive	
CC(=O)[C@@H]1[C@@H](O)C[C@H]2[C@]3(C)CC[C@H]4C(C)(C)CCC[C@]4(CO)[C@H]3C[C@H]3OC(=O)[C@@H]1[C@@]32C	inactive	
COc1ccc([C@@H]2c3cc(OC)c(OC)cc3C(=O)[C@H](C)C2C)cc1OC (stereo not given in full)		-3.3% [at 7.64 µM] (inactive)
CCCCCCCCCCCCCCC[C@H](O)C[C@@H](O)C[C@@H](O)C[C@@H](O)C[C@@H](O)C[C@H]1CC=CC(=O)O1	1.49 µM (active)	
C=CC(C)(C)C(=O)[C@@H](C)[C@@H]1CC[C@](C)(C=C)O1	inactive	
CS/C=C/C(N)=O	inactive	
CC(=O)O[C@@H]1C=C2C(=O)OC[C@]2(O)[C@@]2(C)CCCC(C)(C)[C@H]12	5.94 µM (active)	
COc1ccc(/C=C2\COc3cc(O)ccc3C2=O)cc1	inactive	
C[C@@]12CCC[C@@](C)(C(=O)O)[C@H]1CC[C@]13C[C@H]4C[C@H](O[C@@]4(C)C1)[C@H]32	inactive	
C[C@@H]1C(=O)[C@]23CC[C@H]1C[C@]21O[C@H]2C(C)(C)C=CC(=O)[C@]23COC1=O	inactive	
COc1c(O)cc2oc(-c3ccccc3)cc(=O)c2c1O	inactive	
CO[C@@H]1C[C@@H](C[C@H]2CC[C@H](C)[C@H]([C@@H](C)C(=O)O)O2)O[C@]2(O[C@](C)([C@H]3CC[C@@](C)([C@@H]4O[C@@H]([C@H]5O[C@](C)(O)[C@H](C)C[C@@H]5C)C[C@@H]4C)O3)C[C@H]2C)[C@@H]1C	0.0941 µM (active)	
C=C1C[C@@]23C=CC(=O)[C@@](C)(CCC(=O)Nc4c(O)ccc(C(=O)O)c4O)C2C[C@@H]1CC3 (stereo not given in full)	inactive	
O=Cc1ccc2n1C[C@@]1(OC2)O[C@H](CO)[C@@H](O)[C@@H]1O	inactive	

SMILES	Potency	activity change, negative = cytotoxicity
C=C1C(=O)O[C@H]2[C@H]1CC/C(CO)=C\CC[C@@]1(C)O[C@@H]21	23.6 µM (active)	
C=C1C(=O)C[C@H]2C[C@@H]1[C@]2(C)CCC=C(C)C	inactive	
O=C1c2c(O)cc(O)cc2O[C@@H](c2ccc(O)cc2)[C@@H]1c1c(O)cc(O)c2c(=O)cc(-c3ccc(O)c(O)c3)oc12	inactive	
C[C@@H]1C(=O)[C@]23CC[C@H]1C[C@]21O[C@H]2C(C)(C)C=CC(=O)[C@@]23COC1=O	inactive	
C=C[C@]1(C)CC[C@@H]([C@H](C)C(=O)/C=C/C(C)C)O1	inactive	
C/C=C/c1cc(OC)c2c(c1)[C@@H](C)[C@H](c1ccc(O)c(OC)c1)O2	inactive	
CC1(C)CCC[C@]2(C)[C@@H]1CC[C@@]13C[C@@H](CC[C@H]12)C(C)(O)C3 (stereo not given in full)	inactive	
COc1ccc([C@@H]2c3cc(OC)c(OC)cc3C(=O)C(C)C2C)cc1OC (stereo not given in full)	inactive	
C/C1=C/[C@@H](C)[C@H](O)C/C=C/CC/C=C/C(=O)O[C@@H]1[C@H](C)C(=O)/C=C/CC1CC(=O)NC(=O)C1	8.38 µM (active)	
CN1CCc2cc3c(c4c2[C@H]1[C@@H](O)c1ccccc1-4)OCO3	inactive	
C/C(=C\[C@H](C)C(=O)CCCC1CC(=O)NC(=O)C1)[C@@H]1OC(=O)/C=C/CC/C=C/C[C@@H](O)[C@@H]1C	2.98 µM (active)	
C[C@@H]1O[C@@H](Oc2c(-c3ccc(O)cc3)oc3cc(O)cc(O)c3c2=O)[C@H](O)[C@H](O)[C@H]1O	inactive	
O=C(O)CC1OCc2c(O)cccc21 (stereo not given)	inactive	
CCCCCCCCC[C@@H]1C[C@@H]2CC[C@H]3[C@@H](C(=O)OCCCCN=C(N)N)[C@@H](C)N=C(N1)N23	9.2 µM (active)	
CO[C@@H]1[C@H](O)[C@@H](C)O[C@@H](OC[C@@H]2C(C)OC(=O)/C=C/[C@H](C)C(O[C@@H]3O[C@H](C)CC4(OC(=O)O[C@@H]4C)C3O)[C@@H](C)CC(C)C(=O)CC[C@H]3OC23)[C@@H]1OC (stereo not given in full)	inactive	
CCCCCCCC(=O)N[C@@H](CC(C)C)C(=O)N[C@H](C=O)CCC(=O)O (Octanoyl-Leu-Glu-aldehyde)	inactive	
C=C1C[C@@]23C=CC(=O)[C@@](C)(CCCC(C)C(=O)O)[C@@H]2C[C@@H]1CC3 (stereo not given in full)	inactive	
C=C(NC(=O)c1csc(-c2nc3c(cc2O)-c2nc(cs2)C(=O)NC(C(C)O)C(=O)N/C(=C(\C)O)c2nc(cs2)C(=O)NC2c4nc(cs4)C(=O)NC(COC(=O)c4c5c6c(cccc6n4O)COC(=O)[C@@H](OC4C[C@](C)(O)[C@H](N(C)C)[C@H](C)O4)C2OC5)c2nc-3cs2)n1)C(N)=O (stereo not given in full)	inactive	
C[C@@]12C[C@@H](C[C@H]3C(=O)O[C@@H](c4ccoc4)[C@H](OC(=O)c4ccccc4)[C@@H]31)OC2=O	inactive	
CN1CC[C@]2(c3cccc4c3N[C@@H]3N(C)CC[C@]43[C@@]34CCN(C)[C@@H]3Nc3ccccc34)c3ccccc3N[C@H]12	18.8 µM (active)	
